This is an account of results in the antibiotic and cytotoxicity screens of Wong et al. (2023).

About 1,500 (3.8%) of roughly 39,000 compounds were called active. The full list was thinned out, with actives kept by preference.

The assay relates to HSkMC (human skeletal muscle cells). Nature of the assay: cytotoxicity call (relative viability < 0.9). To be noted: 10 µM.
Turning to `C[C@@H]1CN([C@@H](C)CO)C(=O)c2cc(NC(=O)c3ccncc3)ccc2O[C@@H](C)CCCCO[C@H]1CN(C)C(=O)Nc1ccccc1`, the cytotoxicity call was “inactive”.

As to `C[C@H]1CCCCO[C@H](CN(C)S(=O)(=O)c2ccc(Cl)cc2)[C@@H](C)CN([C@@H](C)CO)C(=O)c2cc(NS(=O)(=O)c3ccc(Cl)cc3)ccc2O1`, the cytotoxicity call was “inactive”.

Take `O=C(CCCCCNC(=O)OCc1ccc(CN(C(=O)Nc2ccccc2)[C@@H](Cc2ccccc2)Cn2cc(-c3ccccn3)nn2)cc1)NO`: the cytotoxicity call was “inactive”.

For the molecule `C[C@@H]1CN([C@@H](C)CO)C(=O)c2cc(NS(=O)(=O)c3ccc(Cl)cc3)ccc2O[C@@H](C)CCCCO[C@H]1CN(C)C(=O)c1ccncc1`, the cytotoxicity call is “inactive”.

As to `C[C@H](CO)N1C[C@H](C)[C@@H](CN(C)C(=O)Nc2ccc3c(c2)OCO3)OCCCC[C@H](C)Oc2ccc(NC(=O)C3CCCCC3)cc2C1=O`, the cytotoxicity call was “inactive”.

With `Cc1noc(C)c1S(=O)(=O)Nc1ccc2c(c1)C(=O)N([C@@H](C)CO)C[C@@H](C)[C@H](CN(C)Cc1ccc(C(F)(F)F)cc1)OCCCC[C@H](C)O2`, the cytotoxicity call was “inactive”.

Regarding `COc1ccc(S(=O)(=O)N(C)C[C@@H]2OCCCC[C@H](C)Oc3ccc(NC(=O)Nc4ccc(C(F)(F)F)cc4)cc3C(=O)N([C@H](C)CO)C[C@@H]2C)cc1`, the cytotoxicity call was “inactive”.

Regarding `C[C@@H]1CCCCO[C@@H](CN(C)C(=O)Nc2cccc3ccccc23)[C@@H](C)CN([C@H](C)CO)C(=O)c2cc(NC(=O)Nc3ccc(C(F)(F)F)cc3)ccc2O1`, the cytotoxicity call is “active”.

Regarding `C[C@@H]1CN([C@@H](C)CO)C(=O)Cc2cc(NC(=O)Nc3ccc(F)cc3)ccc2O[C@@H]1CN(C)C(=O)Nc1cccc2ccccc12`, the cytotoxicity call is “inactive”.

Turning to `COc1ccc(NC(=O)Nc2ccc3c(c2)C(=O)N([C@@H](C)CO)C[C@@H](C)[C@H](CN(C)Cc2ccc(Cl)c(Cl)c2)OCCCC[C@@H](C)O3)cc1`, the cytotoxicity call is “inactive”.

Consider `O=C1C(=O)N(C[C@@H](O)COc2cccc3ccccc23)C(=O)C(=O)N1C[C@@H](O)COc1cccc2ccccc12`, for which the cytotoxicity call is “inactive”.

Take `C[C@@H]1CCCCO[C@H](CN(C)S(C)(=O)=O)[C@@H](C)CN([C@H](C)CO)C(=O)c2cc(NS(=O)(=O)c3ccc(F)cc3)ccc2O1`: the cytotoxicity call is “inactive”.

As to `O=C(O)c1ccccc1-c1c2cc(I)c(=O)c(I)c-2oc2c(I)c(O)c(I)cc12`, the cytotoxicity call was “active”.

Regarding `CNC(=O)C[C@@H]1CC[C@H]2[C@@H](COC[C@@H](O)CN2C(=O)c2ccc3c(c2)OCO3)O1`, the cytotoxicity call was “inactive”.

On to `C[C@@H]1CN([C@H](C)CO)C(=O)c2c(c3ccccc3n2C)-c2ccccc2CO[C@@H]1CN(C)Cc1ccc(-c2ccccc2)cc1`, for which the cytotoxicity call was “inactive”.

For `C[C@H]1CN([C@@H](C)CO)C(=O)c2cccc(NC(=O)Nc3ccc4c(c3)OCO4)c2O[C@@H]1CN(C)Cc1ccc(Cl)c(Cl)c1`, the cytotoxicity call was “inactive”.

Take `C[C@H](CO)N1C[C@H](C)[C@H](CN(C)CC2CCCCC2)OCCCC[C@H](C)Oc2ccc(NC(=O)Nc3ccc(C(F)(F)F)cc3)cc2C1=O`: the cytotoxicity call was “active”.

Regarding `COc1ccc(NC(=O)N(C)C[C@@H]2Oc3ncc(C#CCN(C)C)cc3C(=O)N([C@@H](C)CO)C[C@H]2C)cc1`, the cytotoxicity call was “inactive”.

As to `COC1C=COC2(C)Oc3c(C)c(O)c4c(O)c(c5c(nc6cc(C)ccn65)c4c3C2=O)NC(=O)C(C)=CC=CC(C)C(O)C(C)C(O)C(C)C(OC(C)=O)C1C` (stereo not given), the cytotoxicity call was “inactive”.

For the molecule `CN1C(=O)c2cc(NC(=O)C3CCOCC3)ccc2OC[C@@H]2O[C@@H](CC(=O)NCc3ccccc3F)CC[C@H]21`, the cytotoxicity call is “inactive”.

As for `C[C@H]1CN([C@@H](C)CO)C(=O)Cc2cc(NC(=O)Nc3ccc(C(F)(F)F)cc3)ccc2O[C@H]1CN(C)C(=O)Nc1ccc(C(F)(F)F)cc1`, the cytotoxicity call is “active”.

With `C[C@@H]1CN([C@@H](C)CO)C(=O)c2cc(NS(=O)(=O)c3ccccc3)ccc2O[C@H]1CN(C)Cc1ccc(-c2ccccc2)cc1`, the cytotoxicity call is “inactive”.

Regarding `C[C@@H]1CCCCO[C@@H](CN(C)S(=O)(=O)c2ccc(Cl)cc2)[C@H](C)CN([C@@H](C)CO)C(=O)c2cc(NS(=O)(=O)c3cccs3)ccc2O1`, the cytotoxicity call is “inactive”.

For `COc1ncc(-c2nc(N3CCOCC3)nc3c(CN4CCC(C(C)(C)O)CC4)cc(F)cc23)cc1NS(C)(=O)=O`, the cytotoxicity call was “inactive”.

Regarding `CCn1ncc(Br)c1CN`, the cytotoxicity call is “inactive”.

Consider `COc1ccc(NC(=O)Nc2cccc3c2O[C@@H](CN(C)C(=O)Nc2ccc(C(F)(F)F)cc2)[C@H](C)CN([C@H](C)CO)C3=O)cc1`, for which the cytotoxicity call is “inactive”.

`Cc1noc(C)c1NC(=O)Nc1ccc2c(c1)C(=O)N([C@H](C)CO)C[C@H](C)[C@H](CN(C)Cc1ccncc1)OCCCC[C@@H](C)O2`: the cytotoxicity call is “inactive”.

For `Nc1ccc2oc3c(c2c1)CCCC3`, the cytotoxicity call was “inactive”.

As for `COc1ccc2c3c(n(c2c1)C)[C@@H](CO)N(Cc1ccccc1)C[C@]13CCN(CC1)C(=O)Nc1cccc(c1)F`, the cytotoxicity call was “inactive”.

For the molecule `C[C@@H]1CCCCO[C@@H](CN(C)Cc2ccc3c(c2)OCO3)[C@H](C)CN([C@@H](C)CO)C(=O)c2cc(NC(=O)Nc3ccc(C(F)(F)F)cc3)ccc2O1`, the cytotoxicity call was “active”.

Take `COc1cccc2c1C(=O)c1c(O)c3c(c(O)c1C2=O)C[C@@](O)(C(=O)CO)C[C@@H]3O[C@H]1C[C@H](N)[C@H](O)[C@H](C)O1`: the cytotoxicity call was “active”.

Turning to `C[C@H](CO)N1C[C@H](C)[C@@H](CN(C)C(=O)Nc2ccc(F)cc2)Oc2ccc(NC(=O)Nc3ccc(C(F)(F)F)cc3)cc2C1=O`, the cytotoxicity call was “inactive”.

For the molecule `CCC(=O)Nc1ccc2c(c1)C(=O)N(C)C[C@@H](OC)[C@H](C)CN(C(=O)CN1CCOCC1)[C@H](C)CO2`, the cytotoxicity call was “inactive”.

`C[C@@H]1CCCCO[C@H](CN(C)C(=O)CCC(F)(F)F)[C@@H](C)CN([C@H](C)CO)C(=O)c2cc(NC(=O)c3ccccc3)ccc2O1`: the cytotoxicity call was “inactive”.

On to `Cc1ccc(-c2csc(-c3ccc(CN)cc3)n2)cc1`, for which the cytotoxicity call was “active”.

`C[C@H]1CN([C@@H](C)CO)C(=O)c2cc(NC(=O)Cc3ccccc3)ccc2O[C@@H]1CN(C)S(=O)(=O)c1ccccc1`: the cytotoxicity call was “inactive”.

For the molecule `C[C@@H]1CN([C@@H](C)CO)C(=O)c2cccc(NC(=O)CCCCCC(=O)Nc3ccccc3N)c2O[C@H]1CN(C)Cc1ccc(Cl)c(Cl)c1`, the cytotoxicity call is “inactive”.

With `O=C(C[C@H]1C=C[C@@H](NS(=O)(=O)c2ccc(F)cc2)[C@@H](CO)O1)N1CCC(Cc2ccccc2)CC1`, the cytotoxicity call was “inactive”.

Take `C[C@@H]1CCCCO[C@H](CN(C)Cc2ccc(C(F)(F)F)cc2)[C@H](C)CN([C@H](C)CO)C(=O)c2cc(NC(=O)NC3CCCCC3)ccc2O1`: the cytotoxicity call was “active”.

Take `CCCNC(=O)c1cc2c(c(-c3cccc(-c4cc5ccccc5o4)c3)n1)[C@@H](CCO)N(C(=O)NC(C)C)C2`: the cytotoxicity call is “inactive”.
